Experimental data published in PubChem BioAssay AID1159580 (chemical genetic matrix, 2015).
Where “and” joins values, the source holds several entries; their conditions need not be identical. Equal entries are not always repeated. Out of some 5,500 compounds screened, about 2,000 (36%) were called active. About 18% were inconclusive and are not listed. Rule as the data show it: active = normalized growth mostly below about 0.91 (no sharp cut-off); inconclusive = no clear call, values can overlap the other calls; inactive = mostly above about 0.92. This is one part of the list.

Test: chemical genetic growth profiling, strain panel (AID 1159580);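 also: tested at 20 µM; growth read once vehicle control cultures reached saturation at 30 °C; 1 = growth at the plate median or of vehicle wells; lower values mean less growth of the strain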
Settings: S. cerevisiae deletion strains, growth OD
[1] = locus YAL013W, strain DEP1, stronger effect = lower value

Measured: normalized growth

CC[C@@H](C)[C@H]1O[C@]2(CC[C@@H]1C)C[C@@H]1C[C@@H](C/C=C(\C)[C@@H](O[C@H]3C[C@H](OC)[C@@H](O[C@H]4C[C@H](OC)[C@@H](O)[C@H](C)O4)[C@H](C)O3)[C@@H](C)/C=C/C=C3\CO[C@@H]4[C@H](O)C(C)=C[C@@H](C(=O)O1)[C@]34O)O2
active: [1] 0.732 | locus YDR363W, strain ESC2, stronger effect = lower value 0.613 | locus YPL241C, strain CIN2, stronger effect = lower value 0.869
inactive: locus YAL040C, strain CLN3, stronger effect = lower value 1.01 | locus YCL061C, strain MRC1 (second series), stronger effect = lower value 0.948 | locus YER002W, strain NOP16, stronger effect = lower value 1.02 | locus YNL175C, strain NOP13, stronger effect = lower value 1.01 | locus YNL197C, strain WHI3, stronger effect = lower value 1.02 | locus YNL224C, strain SQS1, stronger effect = lower value 0.993 | locus YOR083W, strain WHI5 (second series), stronger effect = lower value 0.981

CCC(C)[C@H]1O[C@]2(C=C[C@@H]1C)C[C@@H]1C[C@@H](C/C=C(\C)[C@@H](OC3C[C@H](OC)C(O[C@H]4C[C@H](OC)[C@@H](O)[C@H](C)O4)[C@H](C)O3)[C@@H](C)/C=C/C=C3\CO[C@@H]4[C@H](O)C(C)=C[C@@H](C(=O)O1)[C@]34O)O2 (some centres undefined)
0.722 (active) and 0.976 (inactive): locus YJL095W, strain BCK1, stronger effect = lower value
0.865 (active) and 0.98 (inactive): locus YHR030C, strain SLT2, stronger effect = lower value
active: [1] 0.804 | locus YBR009C, strain hhf1, stronger effect = lower value 0.809 | locus YBR021W, strain FUR4, stronger effect = lower value 0.838 | locus YBR023C, strain chs3, stronger effect = lower value 0.889 | locus YBR279W, strain paf1, stronger effect = lower value 0.882 | locus YCL011C, strain gbp2, stronger effect = lower value 0.817 | locus YCL016C, strain dcc1, stronger effect = lower value 0.86 | locus YCL029C, strain bik1, stronger effect = lower value 0.889 | locus YCL069W, strain vba3, stronger effect = lower value 0.898 | locus YDL035C, strain GPR1, stronger effect = lower value 0.847 | locus YDL074C, strain BRE1, stronger effect = lower value 0.669 | locus YDL134C, strain PPH21, stronger effect = lower value 0.853 | locus YDL192W, strain arf1, stronger effect = lower value 0.847 | locus YDR137W, strain rgp1, stronger effect = lower value 0.499 | locus YDR162C, strain NBP2, stronger effect = lower value 0.769 | locus YDR195W, strain ref2 1.32 [resistant] | locus YDR318W, strain mcm21, stronger effect = lower value 0.853 | locus YDR388W, stronger effect = lower value 0.857 | locus YDR502C, strain sam2, stronger effect = lower value 0.841 | locus YER016W, strain bim1, stronger effect = lower value 0.911 | locus YGL086W, strain mad1, stronger effect = lower value 0.8 | locus YGL248W, strain PDE1, stronger effect = lower value 0.797 | locus YGL253W, strain hxk2, stronger effect = lower value 0.743 | locus YHR079C, strain IRE1 (second series), stronger effect = lower value 0.87 | locus YHR129C, strain ARP1, stronger effect = lower value 0.814 | locus YHR142W, strain chs7, stronger effect = lower value 0.864 | locus YIL066C, strain RNR3, stronger effect = lower value 0.742 | locus YIR030C, strain dcg1, stronger effect = lower value 0.904 | locus YJL095W, strain BCK1 (second series), stronger effect = lower value 0.891 | locus YJL164C, strain tpk1, stronger effect = lower value 0.795 | locus YJL187C, strain SWE1 (second series), stronger effect = lower value 0.791 | locus YKR001C, strain vps1, stronger effect = lower value 0.253 | locus YLL026W, stronger effect = lower value 0.886 | locus YLR039C, strain RIC1, stronger effect = lower value 0.274 | locus YLR058C, strain SHM2, stronger effect = lower value 0.881 | locus YLR221C, strain rsa3, stronger effect = lower value 0.832 | locus YLR258W, strain gsy2, stronger effect = lower value 0.849 | locus YLR262C, strain YPT6 (second series), stronger effect = lower value 0.418 | locus YLR262C, strain YPT6, stronger effect = lower value 0.214 | locus YLR268W, strain sec22, stronger effect = lower value 0.695 | locus YLR320W, strain mms22, stronger effect = lower value 0.828 | locus YLR330W, strain CHS5, stronger effect = lower value 0.893 | locus YLR342W, strain FKS1 (second series), stronger effect = lower value 0.452 | locus YLR342W, strain FKS1, stronger effect = lower value 0.681 | locus YLR418C, strain cdc73, stronger effect = lower value 0.824 | locus YMR205C, strain PFK2, stronger effect = lower value 0.77 | locus YMR307W, strain GAS1, stronger effect = lower value 0.323 | locus YNL071W, strain lat1, stronger effect = lower value 0.824 | locus YNL153C, strain GIM3, stronger effect = lower value 0.821 | locus YNL233W, strain BNI4, stronger effect = lower value 0.849 | locus YNL307C, strain MCK1, stronger effect = lower value 0.46 | locus YOR069W, strain VPS5, stronger effect = lower value 0.92 | locus YOR070C, strain gyp1, stronger effect = lower value 0.837 | locus YOR184W, strain ser1, stronger effect = lower value 0.698 | locus YOR270C, strain vph1, stronger effect = lower value 0.59 | locus YOR290C, strain snf2, stronger effect = lower value 0.864 | locus YPL051W, strain arl3, stronger effect = lower value 0.676 | locus YPL055C, strain LGE1, stronger effect = lower value 0.627 | locus YPL106C, strain sse1, stronger effect = lower value 1.38 [resistant] | locus YPR163C, strain tif3, stronger effect = lower value 0.897 | locus YPR167C, strain met16, stronger effect = lower value 0.862 | strain wtn01, stronger effect = lower value 0.76
inactive: locus YAL021C, strain ccr4, stronger effect = lower value 0.919 | locus YAL026C, strain drs2, stronger effect = lower value 0.954 | locus YAL030W, strain snc1, stronger effect = lower value 0.984 | locus YBL061C, strain skt5, stronger effect = lower value 0.964 | locus YBR171W, strain sec66, stronger effect = lower value 1 | locus YBR229C, strain ROT2, stronger effect = lower value 0.997 | locus YBR231C, strain swc5, stronger effect = lower value 0.947 | locus YCL061C, strain MRC1, stronger effect = lower value 0.976 | locus YCR088W, strain abp1, stronger effect = lower value 0.981 | locus YDL005C, strain med2, stronger effect = lower value 0.971 | locus YDL040C, strain nat1, stronger effect = lower value 0.983 | locus YDL101C, strain DUN1, stronger effect = lower value 0.933 | locus YDL185W, strain tfp1, stronger effect = lower value 1.02 | locus YDR001C, strain nth1, stronger effect = lower value 0.996 | locus YDR069C, strain doa4, stronger effect = lower value 1.02 | locus YDR101C, strain arx1, stronger effect = lower value 0.959 | locus YDR159W, strain sac3, stronger effect = lower value 0.915 | locus YDR297W, strain sur2, stronger effect = lower value 0.989 | locus YDR334W, strain swr1, stronger effect = lower value 0.982 | locus YDR335W, strain msn5, stronger effect = lower value 0.996 | locus YDR392W, strain spt3, stronger effect = lower value 0.855 | locus YEL003W, strain gim4, stronger effect = lower value 0.928 | locus YEL037C, strain rad23, stronger effect = lower value 0.973 | locus YEL061C, strain CIN8 (second series), stronger effect = lower value 0.973 | locus YEL061C, strain CIN8, stronger effect = lower value 0.933 | locus YER015W, strain faa2, stronger effect = lower value 0.957 | locus YER110C, stronger effect = lower value 1.03 | locus YER111C, strain swi4, stronger effect = lower value 0.997 | locus YER155C, strain BEM2 (second series), stronger effect = lower value 1.07 | locus YER155C, strain BEM2, stronger effect = lower value 0.966 | locus YER167W, strain BCK2, stronger effect = lower value 0.913 | locus YFR010W, strain ubp6, stronger effect = lower value 1 | locus YGL078C, strain dbp3, stronger effect = lower value 1.01 | locus YGL167C, strain pmr1, stronger effect = lower value 1.01 | locus YGL173C, strain kem1, stronger effect = lower value 0.967 | locus YGL227W, strain vid30, stronger effect = lower value 1 | locus YGL240W, strain doc1, stronger effect = lower value 1.06 | locus YGR135W, strain pre9, stronger effect = lower value 1.03 | locus YGR252W, strain gcn5, stronger effect = lower value 0.939 | locus YHR013C, strain ard1, stronger effect = lower value 0.847 | locus YHR027C, strain rpn1, stronger effect = lower value 0.977 | locus YHR079C, strain IRE1, stronger effect = lower value 0.966 | locus YHR094C, strain hxt1, stronger effect = lower value 1.01 | locus YHR200W, strain rpn10, stronger effect = lower value 1.01 | locus YIL073C, strain SPO22, stronger effect = lower value 0.817 | locus YIL125W, strain kgd1, stronger effect = lower value 0.994 | locus YJL092W, strain hpr5, stronger effect = lower value 0.967 | locus YJL115W, strain asf1, stronger effect = lower value 1 | locus YJL129C, strain trk1, stronger effect = lower value 0.955 | locus YJL134W, strain LCB3, stronger effect = lower value 1.01 | locus YJL154C, strain vps35, stronger effect = lower value 1 | locus YJL166W, strain qcr8, stronger effect = lower value 0.916 | locus YJL168C, strain set2, stronger effect = lower value 1.02 | locus YJL187C, strain SWE1, stronger effect = lower value 0.951 | locus YJR043C, strain POL32, stronger effect = lower value 0.932 | locus YJR066W, strain TOR1, stronger effect = lower value 0.973 | locus YJR075W, strain HOC1, stronger effect = lower value 0.906 | locus YKL009W, strain mrt4, stronger effect = lower value 1.01 | locus YKL068W, stronger effect = lower value 0.995 | locus YKL085W, strain MDH1 (second series), stronger effect = lower value 0.981 | locus YKL085W, strain MDH1, stronger effect = lower value 0.981 | locus YKL160W, strain elf1, stronger effect = lower value 0.969 | locus YKR026C, strain gcn3, stronger effect = lower value 0.996 | locus YKR091W, strain srl3, stronger effect = lower value 0.989 | locus YLL001W, strain dnm1, stronger effect = lower value 0.983 | locus YLL041C, strain sdh2, stronger effect = lower value 0.98 | locus YLR027C, strain aat2, stronger effect = lower value 0.936 | locus YLR102C, strain apc9, stronger effect = lower value 1.02 | locus YLR113W, strain HOG1, stronger effect = lower value 0.975 | locus YLR357W, strain rsc2, stronger effect = lower value 1.03 | locus YLR370C, strain arc18, stronger effect = lower value 0.985 | locus YLR371W, strain rom2, stronger effect = lower value 1.03 | locus YLR384C, strain iki3, stronger effect = lower value 1.02 | locus YML016C, strain PPZ1, stronger effect = lower value 1 | locus YML032C, strain rad52, stronger effect = lower value 0.915 | locus YML120C, strain ndi1, stronger effect = lower value 0.955 | locus YML124C, strain tub3, stronger effect = lower value 1.01 | locus YMR058W, strain fet3, stronger effect = lower value 1 | locus YMR078C, strain ctf18, stronger effect = lower value 0.98 | locus YMR125W, strain sto1, stronger effect = lower value 1.03 | locus YMR129W, stronger effect = lower value 0.996 | locus YMR223W, strain ubp8, stronger effect = lower value 0.953 | locus YMR231W, strain pep5, stronger effect = lower value 0.984 | locus YNL067W, strain RPL9B, stronger effect = lower value 0.904 | locus YNL183C, strain NPR1, stronger effect = lower value 0.926 | locus YNL209W, strain ssb2, stronger effect = lower value 0.937 | locus YNL248C, strain rpa49, stronger effect = lower value 0.926 | locus YNL250W, strain rad50, stronger effect = lower value 1.02 | locus YNL271C, strain bni1, stronger effect = lower value 1.01 | locus YNL298W, strain CLA4, stronger effect = lower value 1.04 | locus YNL322C, strain KRE1 (second series), stronger effect = lower value 0.935 | locus YNR049C, strain mso1, stronger effect = lower value 0.987 | locus YNR052C, strain pop2, stronger effect = lower value 0.952 | locus YOL012C, strain htz1 0.305 | locus YOL147C, strain pex11, stronger effect = lower value 0.935 | locus YOR001W, strain rrp6, stronger effect = lower value 1 | locus YOR061W, strain CKA2, stronger effect = lower value 0.891 | locus YOR080W, strain dia2, stronger effect = lower value 0.997 | locus YOR083W, strain WHI5, stronger effect = lower value 0.901 | locus YOR106W, strain vam3, stronger effect = lower value 0.984 | locus YOR136W, strain idh2, stronger effect = lower value 0.936 | locus YOR144C, strain elg1, stronger effect = lower value 0.97 | locus YOR231W, strain MKK1, stronger effect = lower value 0.945 | locus YOR265W, strain rbl2, stronger effect = lower value 0.98 | locus YOR316C, strain cot1, stronger effect = lower value 1.01 | locus YPL078C, strain atp4, stronger effect = lower value 0.982 | locus YPL240C, strain hsp82, stronger effect = lower value 0.931 | locus YPL256C, strain CLN2, stronger effect = lower value 0.955 | locus YPR119W, strain clb2, stronger effect = lower value 1.02 | locus YPR141C, strain kar3, stronger effect = lower value 0.997
